The results in this text go back to the supplement of paper PMC11172423.

Experiment [1] has as its system Falciformispora senegalensis CBS197.79. Briefly: growth relative to untreated control; higher = less inhibition, active = 20 or less. The gist of the method:
(§1)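 Hyphal fragments of M. mycetomatis MM55 or F. senegalensis CBS197.79 were suspended in colourless RPMI 1640 with L-glutamine and MOPS at 68–72% transmission at 660 nm. They were exposed in 96-well plates to compound at 100 or 25 µM for 7 days at 37 °C. Viability was read with MTS (2 h, 490 nm) or resazurin (600 nm). Growth is metabolic activity relative to the untreated growth control, both corrected with a medium-plus-dye blank.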

The test system of experiment [2] is Madurella mycetomatis MM55. The description is as above. Put shortly: as §1

Each structure is given as a SMILES string. Values without a mark were called inactive.

For `O=C(NCCN1CCCCC1)c1cncc(-c2ccc(Cl)c(Cl)c2)c1`, the growth in experiment [1] (25 µM) is 95.7%; in experiment [1] (100 µM) it was 30.1%; in experiment [2] (25 µM) it was 52.1%; in experiment [2] (100 µM), 5.8% (active).
For `CC1(O)CN(C(=O)c2cccc(NC(=O)c3ccc(Nc4ccccn4)cc3)c2)C1` the same measures were 106%, 107%, 55.8% and 141%.
As for `CCN1CCN(Cc2ccc(-c3cc4c(N[C@H](C)c5ccccc5)[nH]cnc-4n3)cc2)CC1`, the growth in experiment [1] (25 µM) was 78.1%; in experiment [1] (100 µM), 49.3%; in experiment [2] (25 µM) it was 97.8%; in experiment [2] (100 µM), 46.8%.
The like results for `Fc1cccc(-c2ccc3c(c2)CC(NCc2c[nH]c4cnccc24)C3)c1` (configuration not stated) were, in that order, 6.11% (active), 14.3% (active), 5.29% (active) and 5.16% (active).
The like results for `CC[C@@H]([C@H](C)O)n1ncn(-c2ccc(N3CCN(c4ccc(OC[C@@H]5CO[C@@](Cn6cncn6)(c6ccc(F)cc6F)C5)cc4)CC3)cc2)c1=O` were, in that order, 25.2%, 24.1%, 6.56% (active) and 9.91% (active).
For `COc1cc2nccc(Oc3ccc(NC(=O)C4(C(=O)Nc5ccc(F)cc5)CC4)cc3)c2cc1OC` the same measures were 83.6%, 98.4%, 99.9% and 79.9%.
For `CCNCc1cc(Nc2ccnc3cc(Cl)ccc23)ccc1O`, the growth was 48.5% in experiment [1] (25 µM), 16.4% (active) in experiment [1] (100 µM), 37% in experiment [2] (25 µM) and 2.65% (active) in experiment [2] (100 µM).
The like results for `C/C=C/C[C@@H](C)[C@@H](O)[C@H]1C(=O)N[C@@H](CC)C(=O)N(C)CC(=O)N(C)[C@@H](CC(C)C)C(=O)N[C@@H](C(C)C)C(=O)N(C)[C@@H](CC(C)C)C(=O)N[C@@H](C)C(=O)N[C@H](C)C(=O)N(C)[C@H](CC(C)C)C(=O)N(C)[C@@H](CC(C)C)C(=O)N(C)[C@@H](C(C)C)C(=O)N1C` were, in that order, 113%, 94.5%, 79% and 68.9%.
The like results for `CCOc1cc([C@@H](CS(C)(=O)=O)N2C(=O)c3cccc(NC(C)=O)c3C2=O)ccc1OC` were, in that order, 99.4%, 99.6%, 98.3% and 90.4%.
The like results for `c1ccc(-c2ccnc(C3CCN(CC45CNCC4C5)CC3)n2)cc1` (configuration not stated) were, in that order, 82.4%, 91.2%, 71.4% and 134%.
For the compound `Cc1c(-c2ccc(-c3ccccc3F)cc2)nc2ccc(F)cc2c1C(=O)O`, the growth is 103% in experiment [1] (25 µM), 98.6% in experiment [1] (100 µM), 115% in experiment [2] (25 µM) and 83.3% in experiment [2] (100 µM).
For `N#Cc1c(N)nc(NC2CC2)nc1N` the same measures were 99.7%, 92.9%, 91.3% and 95.4%.
For `Clc1ccc2c(N3CCN(CCCN4CCN(c5ccnc6cc(Cl)ccc56)CC4)CC3)ccnc2c1` the same measures were 104%, 101%, 95.9% and 86.7%.
For `O=C(c1ccc(Nc2nccc(-c3cc(Cl)cc(C(F)(F)F)c3)n2)cc1)N1CC2(COC2)C1` the same measures were 96%, 96.8%, 62.9% and 50.6%.
Turning to `CC(C)(C)NC(=O)N[C@H](C(=O)N1C[C@H]2[C@@H]([C@H]1C(=O)NC(CC1CCC1)C(=O)C(N)=O)C2(C)C)C(C)(C)C` (some centres not stated), the growth was 103% in experiment [1] (25 µM), 101% in experiment [1] (100 µM), 103% in experiment [2] (25 µM) and 81.9% in experiment [2] (100 µM).
`CCCNc1nc(NC2CCCCC2)c2ccsc2n1`: the growth in experiment [1] (25 µM) is 85.5%; in experiment [1] (100 µM), 88.3%; in experiment [2] (25 µM), 14.7% (active); in experiment [2] (100 µM), 48.2%.
For `Cc1ccc(C(=O)Nc2ccc(CN3CCN(C)CC3)c(C(F)(F)F)c2)cc1C#Cc1cnc2cccnn12` the same measures were 20.7%, -2.57% (active), 16.4% (active) and 10.5% (active).
`COc1ccc2cc1Oc1ccc(cc1)C[C@H]1c3cc(c(OC)cc3CCN1C)Oc1c(OC)c(OC)cc3c1[C@H](C2)N(C)CC3`: the growth in experiment [1] (25 µM) is 33.4%; in experiment [1] (100 µM), 20.6%; in experiment [2] (25 µM) it was 3.29% (active); in experiment [2] (100 µM), 3.62% (active).
